Screening data (PubChem)
ERp5 block = blocks human ERp5 reductase activity on insulin; ERp5 insulin aggregation, absorbance 650 nm, 90 min; inhibition, % at 9.99 µM; 350,000 tested, 0.05% active; AID 651711;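 active = mean replicate inhibition above about 25%, with every replicate also reaching it, limit read from the data, passing the limit was not always enough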
PglD inh = blocks C. jejuni PglD acetyltransferase activity; purified PglD enzyme, DTNB colorimetric CoA detection; 360,000 tested, 0.098% active; AID 602405; inhibition, % at 12.5 µM; in the data active = inhibition above about 16%, passing the limit was not always enough
PDI inh = inhibitors of human protein disulfide isomerase; 350,000 tested, 0.052% active; inhibition, % at 10 µM; PDI insulin aggregation turbidity, A650, 90 min;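 active = mean inhibition across replicates of 30% or more, whatever share of single replicates reach that level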
Target sequence (P07237 whole entry, looked up): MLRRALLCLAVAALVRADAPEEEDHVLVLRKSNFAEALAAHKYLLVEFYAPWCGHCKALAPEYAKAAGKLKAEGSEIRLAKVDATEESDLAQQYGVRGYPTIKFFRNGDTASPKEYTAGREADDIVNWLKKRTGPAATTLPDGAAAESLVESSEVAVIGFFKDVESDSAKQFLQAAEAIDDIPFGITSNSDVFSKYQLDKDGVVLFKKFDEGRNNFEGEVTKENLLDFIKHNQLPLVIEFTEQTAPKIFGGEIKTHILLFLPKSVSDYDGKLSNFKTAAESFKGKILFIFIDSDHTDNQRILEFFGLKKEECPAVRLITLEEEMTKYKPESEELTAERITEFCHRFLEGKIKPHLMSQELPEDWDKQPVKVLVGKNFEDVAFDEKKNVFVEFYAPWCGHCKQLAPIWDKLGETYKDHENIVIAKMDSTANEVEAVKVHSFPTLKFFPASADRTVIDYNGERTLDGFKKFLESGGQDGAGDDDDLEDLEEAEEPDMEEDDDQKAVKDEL
NRP1-CendR mod = alters CendR peptide binding to human NRP-1; O14786; FAM-RPARPAR peptide binding to NRP-1, fluorescence polarization; inhibition, % at 25 µM; 360,000 tested, 0.85% active; AID 602438;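 active = inhibition or corrected inhibition above about 18%, plus a signal ratio from 0.5 to 1.5, limit read from the data, passing the limit was not always enough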
ARNT TACC3 PPI = disrupts binding between human ARNT and TACC3. Q9Y6A5. AlphaScreen His-ARNT PAS-B/GST-TACC3 binding, luminescence; TACC3 fragment carries E629A point mutation. inhibition, % at 9.99 µM. 390,000 tested, 0.66% active;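 active = mean inhibition of replicates at least 50% and at least half of replicates each reaching 50%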;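 also: 0% = complete ARNT plus TACC3 wells and 100% = ARNT alone without TACC3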
ALR inh = human ALR oxidase inhibition via reduced H2O2. P55789. purified ALR, DTT oxidation, H2O2 HRP-luminol luminescence. inhibition, % (test concentration not listed). 290,000 tested, 3.8% active;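 active = mean replicate inhibition above about 79%, with every replicate also reaching it, limit read from the data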
* marks the source's active call; other numbers are inactive results; . = no result given; ! = repeats disagree. This is one part of a sample in which hits are shown more often than they occur.

SMILES | ERp5 block | PglD inh | PDI inh | NRP1-CendR mod | ARNT TACC3 PPI | ALR inh
O=c1c(CO)cc(CO)cc(CO)c1O | 8 | . | -8 | 13 | 74* | 10
COc1ccc(NC2CCCN(C(=O)CCc3cccc(F)c3)C2)cc1 (stereo unspecified) | 4 | 0 | 1 | 7 | 2 | 99*
CCOC(=O)c1[nH]c(C)c(C(=O)OC)c1C | 8 | . | -5 | -8 | -2 | 0
O=C(NCc1ccco1)C1CCN(S(=O)(=O)c2cccc([N+](=O)[O-])c2)CC1 | -4 | 0 | -4 | 28* | 5 | -4
NC(=O)C1CCN(C(=O)N2c3ccccc3Sc3ccccc32)CC1 | 1 | 6 | -6 | -14 | -7 | 80*
C[C@@H]1CN([C@H](C)CO)C(=O)c2cccc(NC(=O)Nc3ccc(C(F)(F)F)cc3)c2O[C@@H]1CN(C)C(=O)Nc1cccc2ccccc12 | 1 | 1 | . | . | 4 | .
CCN(CC)CCn1c2c(c(SCC(=O)Nc3cccc4ccccc34)nc1=O)CCC2 | 16 | -1 | -4 | -5 | -17 | 97*
Clc1ccc(SCc2csc(N3CCOCC3)n2)cc1 | 0 | . | -12 | 1 | -2 | -2
Cc1ccc(-n2c(SCc3ccc(C#N)cc3)nnc2-c2ccccn2)cc1 | . | -2 | 19 | 9 | 0 | .
CCCn1c(CCC(=O)O)ccc1-c1cccs1 | . | -3 | 0 | -22 | -1 | 99*
COc1cccc(/C=C2\SC(=O)N(CC(=O)NCCCn3ccnc3)C2=O)c1 | 3 | 3 | -5 | 5 | 7 | 99*
CCN(CCCNC(=O)C1CCN(S(=O)(=O)N2CCOCC2)CC1)c1cccc(C)c1 | . | 2 | 3 | 5 | 1 | 99*
Cc1cccc(CSC2=NCCN2C(=O)c2ccc(Br)o2)c1 | 3 | -5 | 0 | 4 | 0 | 95*
COc1ccc(NCc2cc(=O)[nH]c3ccccc23)cc1 | 0 | 6 | 4 | -15 | -4 | 99*
COCCNC(=O)C[C@H]1CC[C@@H]2[C@H](COC[C@@H](O)CN2Cc2ccc(Cl)c(Cl)c2)O1 | . | 1 | . | . | -3 | .
COc1ccc(NC(=O)N[C@H]2CC[C@H](CCNC(=O)CN3CCOCC3)O[C@H]2CO)cc1 | 14 | 0 | . | . | -2 | .
Cc1csc(NC(=O)C2C3C=CC(O3)C2C(=O)O)n1 (stereo unspecified) | . | -2 | 6 | 3 | -1 | 98*
Cc1[nH]c2ccccc2c1C(C[N+](=O)[O-])c1cccs1 (stereo unspecified) | -2 | . | 3 | -6 | 6 | 59
C[C@H]1CN([C@@H](C)CO)C(=O)c2cc(/C=C/c3ccccc3)cnc2O[C@H]1CN(C)C(=O)c1ccccc1 | 2 | 3 | . | . | 0 | .
O=C(NNC(=S)NC(=O)c1ccccc1)c1cccc([N+](=O)[O-])c1 | -7 | -5 | 1 | 7 | 14 | 98*
NC(=O)C1CC(=O)N(c2ccc(OCC(=O)N3CCCC3)cc2)C1 (stereo unspecified) | -1 | 4 | 1 | 28* | 0 | .
C[C@H](NC(=O)C[C@H]1C=C[C@H](NS(=O)(=O)c2cccc(F)c2)[C@H](CO)O1)c1ccccc1 | 7 | -1 | . | . | -5 | .
Cc1cc(C)n2nc(C(=O)N/N=C/c3ccc(O)cc3)nc2n1 | 2 | 5 | 3 | 5 | 8 | 99*
Cn1c(=O)[nH]c(=O)c2c1nc(N1CCOCC1)n2CC(O)COc1ccccc1 (stereo unspecified) | . | . | -1 | 5 | -9 | -2
COc1ccc(CN2CCC(C(=O)c3cccc(Cl)c3)CC2)cc1 | 0 | 1 | 4 | 2 | 3 | -1
SMILES | ERp5 block | PglD inh | PDI inh | NRP1-CendR mod | ARNT TACC3 PPI | ALR inh
CSC1=C(C#N)C(=O)NC(c2ccccc2O)S1 (stereo unspecified) | 0 | . | 12 | -17 | 2 | 98*
OC1=C(O)c2nc3cc(C(F)(F)F)ccc3nc21 | . | 0 | 9 | -12 | 2 | 98*
Cc1sc2nc(CSCC(=O)N(C)CC(=O)Nc3ccc(F)cc3)[nH]c(=O)c2c1C | 7 | -6 | -1 | -35 | 11 | 99*
COCC(=O)N1[C@H](CO)[C@H](c2ccc(C#Cc3ccccc3F)cc2)[C@@H]1C#N | 10 | 0 | . | . | -9 | .
CCC(=O)N1Cc2cc(C(=O)NCCOC)nc(-c3cccc(-c4ccc(C#N)cc4)c3)c2[C@@H]1CCO | 13 | . | . | . | . | .
CC1S/C(=N/N=C2CCCCC2)NC1=O (stereo unspecified) | 1 | 3 | 11 | -1 | 9 | 6
O=C(O)C[C@H]1C[C@@H]2c3cc(NC(=O)C4CCC4)ccc3O[C@@H]2[C@H](CO)O1 | 6 | 1 | . | . | -6 | .
CCOc1ccc(Nc2cc(C)c3ccccc3n2)cc1 | 0 | -2 | -8 | 3 | -3 | 13
COc1ccccc1Nc1c2c(nc3ccccc13)CCC2 | 6 | 3 | -2 | 1 | -14 | 99*
C=CCn1c(C)cc(C2=NNC(=NC(C)(C)C)SC2)c1C | -3 | . | 1 | 6 | 30 | 99*
COc1ccc(-c2nc3n(n2)C(c2ccccc2)C2=C(CCCC2=O)N3)cc1OC (stereo unspecified) | . | -1 | -18 | -4 | 7 | 97*
O=C(C[C@H]1CC[C@@H]2[C@H](COC[C@@H](O)CN2Cc2nccs2)O1)NCc1ccc(Oc2ccccc2)cc1 | 1 | -1 | . | . | -4 | .
CCn1c(SCC(=O)N/N=C/c2cc(OC)c(O)c(OC)c2)nc2ccccc21 | . | 2 | -8 | 15 | 3 | 99*
CC(=O)N(C)C[C@@H]1Oc2cc(C#Cc3cccc(F)c3)ccc2S(=O)(=O)N([C@H](C)CO)C[C@H]1C | 0 | 5 | . | . | 3 | .
O=C(c1ccccc1F)N1CC[C@@H]2[C@H]1c1cc(C#Cc3ccccc3F)ccc1N[C@@H]2CO | 9 | -4 | . | . | -1 | .
CCn1c(SCC(=O)N/N=C/c2cccs2)nc2ccccc21 | -2 | . | 9 | -2 | . | -4
CC(=O)N1CCC(=NNc2ncc(C(F)(F)F)cc2Cl)CC1 | 0 | . | 9 | 4 | 48* | 4
COc1cc(C2CC(c3ccccc3)=NN2c2ccccc2)ccc1OCC(=O)O (stereo unspecified) | 5 | 4 | -10 | -4 | -15 | 99*
CN(Cc1ccccc1)C(=O)c1nc[nH]c1C(=O)N1CCN(c2ccccc2)CC1 | 0 | 0 | -7 | 9 | 1 | 71
O=C(CSc1ncnc2[nH]ncc12)Nc1cccc(Oc2ccccc2)c1 | 3 | -4 | 6 | 7 | . | 98*
CCNC(=O)[C@H]1[C@H](CO)[C@H]2Cn3c(ccc(C4=CCCC4)c3=O)[C@@H]1N2Cc1ccncc1 | -5 | 1 | . | . | -4 | .
C/C=C/c1ccc2c(c1)O[C@@H](CN(C)C(=O)COC)[C@H](C)CN([C@H](C)CO)S2(=O)=O | . | -10 | . | . | -5 | .
CC(C)n1cc(/C=N/Nc2ccc(C(=O)O)cc2)c2ccccc21 | -9 | -5 | -2 | -7 | -2 | 100*
CCOC(=O)COn1c(=O)c(=O)n(OC)c2ccccc21 | . | -2 | 8 | -1 | 13 | -6
CCOC(=O)C1=C(C)NC2=C(C(=O)c3ccccc32)C1c1cccnc1 (stereo unspecified) | . | . | -8 | 40* | -16 | -8
O=C(C[C@H]1C=C[C@H](NC(=O)C2CCC2)[C@H](CO)O1)NCc1ccncc1 | -5 | 0 | . | . | 0 | .
CCOC(=O)N1CCC(NC(=O)CSCc2nc(-c3cccc(OC)c3)oc2C)CC1 | . | 0 | -4 | 0 | -18 | 99*
